# From article PMC7862700, “An all-to-all approach to the identification of sequence-specific readers for epigenetic DNA modifications on cytosine”
# How the values were obtained:
# Assay in all cases: DAPPL (digital affinity profiling via proximity ligation, sequencing); 10 mM Tris-HCl pH 7.5, 50 mM NaCl, 1 mM DTT, 4% glycerol, room temperature, 30 min; GST-TFs on glutathione beads, 16-mer random dsDNA library, 0.1% formaldehyde crosslink after washing; high values mean tight binding
# FLI1 = molecular target: T1, FLI1 (Homo sapiens, UniProt Q01543 1-452); conditions: protein: recombinant; tags: N-terminal GST; dsDNA, one strand shown
# T1 sequence: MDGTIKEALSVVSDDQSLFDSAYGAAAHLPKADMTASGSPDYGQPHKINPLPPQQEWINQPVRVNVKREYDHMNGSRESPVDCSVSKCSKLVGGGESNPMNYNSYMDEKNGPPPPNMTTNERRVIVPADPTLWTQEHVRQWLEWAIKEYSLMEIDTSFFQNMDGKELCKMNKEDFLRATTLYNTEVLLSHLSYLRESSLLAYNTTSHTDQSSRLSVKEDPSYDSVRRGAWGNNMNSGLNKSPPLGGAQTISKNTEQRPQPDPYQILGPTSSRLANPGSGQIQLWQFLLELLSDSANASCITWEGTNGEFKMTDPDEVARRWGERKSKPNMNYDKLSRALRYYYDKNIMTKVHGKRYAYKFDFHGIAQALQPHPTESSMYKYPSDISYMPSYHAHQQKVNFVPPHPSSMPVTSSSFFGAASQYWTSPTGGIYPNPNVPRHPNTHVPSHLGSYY
# Summary of the method: (§1)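 GST fusions of human transcription factors were expressed in yeast and captured with glutathione beads. Once given DNA barcodes and pooled alongside a tag-only sample, they were incubated for 30 min at room temperature with 200 nmole of a random double-stranded 16-mer DNA library in Tris/NaCl/DTT/glycerol buffer, then washed, crosslinked (0.1% formaldehyde), proximity-ligated, PCR-amplified and sequenced on an Illumina NextSeq500. The binding signal of each hexamer is its read frequency for a factor divided by its frequency for the tag-only sample.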
# ELK1 = molecular target: T2, ELK1 (Homo sapiens, UniProt P19419 1-428); conditions: protein: recombinant; tags: N-terminal GST; dsDNA, one strand shown
# T2 sequence: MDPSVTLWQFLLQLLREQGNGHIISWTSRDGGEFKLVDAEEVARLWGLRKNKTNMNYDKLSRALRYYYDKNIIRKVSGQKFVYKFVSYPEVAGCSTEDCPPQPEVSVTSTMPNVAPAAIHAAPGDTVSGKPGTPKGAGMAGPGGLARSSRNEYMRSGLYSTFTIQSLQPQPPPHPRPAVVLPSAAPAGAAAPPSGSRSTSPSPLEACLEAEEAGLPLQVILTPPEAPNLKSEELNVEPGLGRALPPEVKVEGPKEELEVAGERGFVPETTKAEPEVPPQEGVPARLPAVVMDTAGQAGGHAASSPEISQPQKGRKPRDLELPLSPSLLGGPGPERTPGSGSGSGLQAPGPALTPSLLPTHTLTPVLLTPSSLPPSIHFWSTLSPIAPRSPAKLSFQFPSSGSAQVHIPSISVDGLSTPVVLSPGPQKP
# Summary of the method: as §1
# GABPA = molecular target: T3, GABPA (Homo sapiens, UniProt Q06546 1-454); conditions: protein: recombinant; tags: N-terminal GST; dsDNA, one strand shown
# T3 sequence: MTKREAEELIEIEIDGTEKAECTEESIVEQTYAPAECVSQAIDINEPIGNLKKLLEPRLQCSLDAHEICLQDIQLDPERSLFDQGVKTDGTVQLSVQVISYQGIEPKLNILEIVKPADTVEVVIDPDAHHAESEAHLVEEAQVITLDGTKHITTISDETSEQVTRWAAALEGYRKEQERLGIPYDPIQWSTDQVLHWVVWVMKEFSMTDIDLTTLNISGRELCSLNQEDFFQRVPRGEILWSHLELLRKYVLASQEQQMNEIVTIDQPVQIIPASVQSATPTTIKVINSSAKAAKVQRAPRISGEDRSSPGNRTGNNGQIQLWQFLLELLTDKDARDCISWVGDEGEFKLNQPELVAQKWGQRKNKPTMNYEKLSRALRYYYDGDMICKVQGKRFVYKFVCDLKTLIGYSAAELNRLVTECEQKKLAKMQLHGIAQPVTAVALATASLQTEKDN
# Summary of the method: as §1
# ERG = molecular target: T4, ERG (Homo sapiens, UniProt P11308 1-479); conditions: protein: recombinant; tags: N-terminal GST; dsDNA, one strand shown
# T4 sequence: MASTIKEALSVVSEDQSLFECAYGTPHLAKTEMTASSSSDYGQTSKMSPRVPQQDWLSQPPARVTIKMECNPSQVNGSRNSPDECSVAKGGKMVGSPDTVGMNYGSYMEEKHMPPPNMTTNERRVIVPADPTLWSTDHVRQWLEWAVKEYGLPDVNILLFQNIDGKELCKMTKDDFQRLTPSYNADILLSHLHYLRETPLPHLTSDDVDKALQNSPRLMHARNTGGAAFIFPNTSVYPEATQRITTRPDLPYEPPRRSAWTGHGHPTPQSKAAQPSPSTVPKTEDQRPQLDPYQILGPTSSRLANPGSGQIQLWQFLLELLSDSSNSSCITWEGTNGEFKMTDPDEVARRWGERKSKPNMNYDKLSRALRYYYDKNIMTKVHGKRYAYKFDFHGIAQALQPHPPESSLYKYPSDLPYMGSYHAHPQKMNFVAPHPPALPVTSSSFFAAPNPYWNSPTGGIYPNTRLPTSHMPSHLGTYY
# Summary of the method: as §1
# ELF1 = ELF1 (Homo sapiens, UniProt P32519 1-619); conditions: protein: recombinant; tags: N-terminal GST; dsDNA, one strand shown
# ELF1, sequence (P32519 whole entry): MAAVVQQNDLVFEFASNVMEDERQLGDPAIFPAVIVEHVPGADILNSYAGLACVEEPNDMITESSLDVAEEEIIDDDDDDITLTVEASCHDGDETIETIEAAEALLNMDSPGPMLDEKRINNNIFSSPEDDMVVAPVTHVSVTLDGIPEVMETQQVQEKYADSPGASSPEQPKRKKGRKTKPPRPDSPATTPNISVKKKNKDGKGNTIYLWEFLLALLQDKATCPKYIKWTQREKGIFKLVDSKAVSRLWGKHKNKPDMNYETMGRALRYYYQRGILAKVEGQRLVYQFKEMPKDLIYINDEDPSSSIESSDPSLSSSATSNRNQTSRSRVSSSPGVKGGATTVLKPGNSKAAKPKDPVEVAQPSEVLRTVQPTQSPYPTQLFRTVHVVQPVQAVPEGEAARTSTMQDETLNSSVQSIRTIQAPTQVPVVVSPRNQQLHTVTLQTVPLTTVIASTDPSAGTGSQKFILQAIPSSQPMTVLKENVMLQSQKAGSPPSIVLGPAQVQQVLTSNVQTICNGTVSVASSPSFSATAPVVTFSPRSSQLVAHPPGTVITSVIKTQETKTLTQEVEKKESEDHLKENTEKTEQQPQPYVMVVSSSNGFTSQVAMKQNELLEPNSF
# Summary of the method: as §1
# EHF = molecular target: T5, EHF (Homo sapiens, UniProt Q9NZC4 1-300); conditions: protein: recombinant; tags: N-terminal GST; dsDNA, one strand shown
# T5 sequence: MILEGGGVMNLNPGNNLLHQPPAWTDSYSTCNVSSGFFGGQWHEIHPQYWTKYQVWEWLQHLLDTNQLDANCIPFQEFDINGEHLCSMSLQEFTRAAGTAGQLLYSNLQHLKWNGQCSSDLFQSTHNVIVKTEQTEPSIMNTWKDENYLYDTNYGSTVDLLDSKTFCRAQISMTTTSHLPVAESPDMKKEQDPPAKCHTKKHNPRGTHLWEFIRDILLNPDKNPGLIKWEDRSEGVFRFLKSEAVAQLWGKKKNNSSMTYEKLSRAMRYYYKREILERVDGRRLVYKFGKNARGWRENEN
# Summary of the method: as §1
# SPI1 = SPI1 (Homo sapiens, UniProt P17947 1-270); conditions: protein: recombinant; tags: N-terminal GST; dsDNA, one strand shown
# Summary of the method: as §1
# SPIB = SPIB (Homo sapiens, UniProt Q01892 1-262); conditions: protein: recombinant; tags: N-terminal GST; dsDNA, one strand shown
# SPIB, sequence (Q01892 whole entry): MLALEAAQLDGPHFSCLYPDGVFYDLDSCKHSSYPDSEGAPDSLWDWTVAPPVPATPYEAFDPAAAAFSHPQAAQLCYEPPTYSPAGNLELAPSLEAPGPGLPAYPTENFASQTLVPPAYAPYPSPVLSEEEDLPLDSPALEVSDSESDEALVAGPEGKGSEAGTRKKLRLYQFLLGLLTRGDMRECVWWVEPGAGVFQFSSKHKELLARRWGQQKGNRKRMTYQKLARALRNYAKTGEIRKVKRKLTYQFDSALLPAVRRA
# Summary of the method: as §1
# ELK3 = molecular target: T6, ELK3 (Homo sapiens, UniProt P41970 1-407); conditions: protein: recombinant; tags: N-terminal GST; dsDNA, one strand shown
# T6 sequence: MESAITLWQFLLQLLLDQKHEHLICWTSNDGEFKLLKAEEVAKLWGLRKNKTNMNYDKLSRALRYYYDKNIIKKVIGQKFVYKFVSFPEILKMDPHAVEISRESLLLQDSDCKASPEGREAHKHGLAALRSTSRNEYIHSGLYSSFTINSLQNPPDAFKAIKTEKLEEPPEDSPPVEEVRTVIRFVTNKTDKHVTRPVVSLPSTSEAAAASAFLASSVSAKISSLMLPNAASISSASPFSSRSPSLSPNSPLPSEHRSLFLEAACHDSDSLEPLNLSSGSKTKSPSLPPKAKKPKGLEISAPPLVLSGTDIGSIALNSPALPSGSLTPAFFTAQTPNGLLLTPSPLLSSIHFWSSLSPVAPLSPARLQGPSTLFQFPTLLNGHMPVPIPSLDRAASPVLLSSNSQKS
# Summary of the method: as §1
# FEV = molecular target: T7, FEV (Homo sapiens, UniProt Q99581 1-238); conditions: protein: recombinant; tags: N-terminal GST; dsDNA, one strand shown
# T7 sequence: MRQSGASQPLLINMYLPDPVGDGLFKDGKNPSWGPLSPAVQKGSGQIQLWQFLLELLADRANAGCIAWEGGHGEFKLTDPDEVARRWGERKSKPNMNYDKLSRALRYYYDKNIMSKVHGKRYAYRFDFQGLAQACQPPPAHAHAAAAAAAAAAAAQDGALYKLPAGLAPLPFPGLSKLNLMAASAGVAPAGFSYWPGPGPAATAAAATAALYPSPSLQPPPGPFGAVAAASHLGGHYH
# Summary of the method: as §1
# ETV5 = ETV5 (Homo sapiens, UniProt P41161 1-510); conditions: protein: recombinant; tags: N-terminal GST; dsDNA, one strand shown
# ETV5, sequence (P41161 whole entry): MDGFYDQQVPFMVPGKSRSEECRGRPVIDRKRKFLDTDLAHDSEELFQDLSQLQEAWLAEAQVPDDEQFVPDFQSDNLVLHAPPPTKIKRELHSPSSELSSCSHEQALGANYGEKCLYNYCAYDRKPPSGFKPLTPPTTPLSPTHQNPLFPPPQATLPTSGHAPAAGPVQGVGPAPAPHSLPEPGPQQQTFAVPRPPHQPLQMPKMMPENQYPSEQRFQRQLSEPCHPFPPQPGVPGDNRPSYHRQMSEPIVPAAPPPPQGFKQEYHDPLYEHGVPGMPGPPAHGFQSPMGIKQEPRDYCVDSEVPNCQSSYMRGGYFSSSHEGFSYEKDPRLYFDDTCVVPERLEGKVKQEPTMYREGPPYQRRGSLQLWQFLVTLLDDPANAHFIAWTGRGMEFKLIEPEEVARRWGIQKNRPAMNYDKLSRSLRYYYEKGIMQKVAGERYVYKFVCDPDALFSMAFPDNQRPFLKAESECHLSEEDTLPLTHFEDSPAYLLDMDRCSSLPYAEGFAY
# Summary of the method: as §1
# HSF1 = HSF1 (Homo sapiens, UniProt Q00613 1-529); conditions: protein: recombinant; tags: N-terminal GST; chain copies: 3; dsDNA, one strand shown
# HSF1, sequence (Q00613 whole entry): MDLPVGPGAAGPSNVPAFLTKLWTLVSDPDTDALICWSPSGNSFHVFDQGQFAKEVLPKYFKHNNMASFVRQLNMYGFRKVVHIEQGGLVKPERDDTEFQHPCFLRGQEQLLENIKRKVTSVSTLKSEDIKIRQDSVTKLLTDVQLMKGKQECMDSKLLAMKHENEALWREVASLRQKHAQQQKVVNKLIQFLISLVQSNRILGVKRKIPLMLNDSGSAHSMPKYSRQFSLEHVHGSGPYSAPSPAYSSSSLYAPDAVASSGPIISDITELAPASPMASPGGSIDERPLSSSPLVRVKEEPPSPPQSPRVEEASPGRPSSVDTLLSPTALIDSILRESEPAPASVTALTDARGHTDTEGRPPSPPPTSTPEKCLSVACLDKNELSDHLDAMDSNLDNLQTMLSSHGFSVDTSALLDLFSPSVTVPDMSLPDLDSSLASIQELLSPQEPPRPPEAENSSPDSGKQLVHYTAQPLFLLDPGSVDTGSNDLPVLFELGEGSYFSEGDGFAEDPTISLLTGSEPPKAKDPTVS
# Summary of the method: as §1
# SPIC = molecular target: T8, SPIC (Homo sapiens, UniProt Q8N5J4 1-248); conditions: protein: recombinant; tags: N-terminal GST; dsDNA, one strand shown
# T8 sequence: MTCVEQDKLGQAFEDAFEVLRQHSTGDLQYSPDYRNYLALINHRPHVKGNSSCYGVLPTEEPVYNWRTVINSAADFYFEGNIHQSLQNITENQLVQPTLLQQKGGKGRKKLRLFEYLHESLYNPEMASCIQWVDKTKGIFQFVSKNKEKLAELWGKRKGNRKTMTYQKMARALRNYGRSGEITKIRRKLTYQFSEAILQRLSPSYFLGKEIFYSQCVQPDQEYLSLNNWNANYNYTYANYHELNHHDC
# Summary of the method: as §1
# ELF4 = ELF4 (Homo sapiens, UniProt Q99607 1-663); conditions: protein: recombinant; tags: N-terminal GST; dsDNA, one strand shown
# ELF4, sequence (Q99607 whole entry): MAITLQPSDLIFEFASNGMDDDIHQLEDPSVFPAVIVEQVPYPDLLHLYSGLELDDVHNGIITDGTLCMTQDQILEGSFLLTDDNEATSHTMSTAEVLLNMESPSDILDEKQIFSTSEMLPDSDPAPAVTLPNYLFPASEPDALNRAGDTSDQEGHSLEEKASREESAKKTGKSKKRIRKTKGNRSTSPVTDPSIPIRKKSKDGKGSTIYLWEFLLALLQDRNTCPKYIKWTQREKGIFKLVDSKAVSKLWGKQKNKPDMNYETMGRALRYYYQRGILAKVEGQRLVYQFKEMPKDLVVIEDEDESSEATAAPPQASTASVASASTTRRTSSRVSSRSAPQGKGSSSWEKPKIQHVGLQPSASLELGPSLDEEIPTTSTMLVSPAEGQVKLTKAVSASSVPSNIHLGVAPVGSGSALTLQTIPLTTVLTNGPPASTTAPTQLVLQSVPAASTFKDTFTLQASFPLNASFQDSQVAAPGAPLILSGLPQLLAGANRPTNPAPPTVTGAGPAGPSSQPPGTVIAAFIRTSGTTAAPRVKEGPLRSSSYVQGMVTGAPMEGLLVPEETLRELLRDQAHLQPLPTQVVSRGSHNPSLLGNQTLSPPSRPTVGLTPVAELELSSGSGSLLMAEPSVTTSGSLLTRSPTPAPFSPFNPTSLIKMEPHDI
# Summary of the method: as §1
# ELK4 = molecular target: T9, ELK4 (Homo sapiens, UniProt P28324-2 1-405); conditions: protein: recombinant; tags: N-terminal GST; dsDNA, one strand shown
# T9 sequence: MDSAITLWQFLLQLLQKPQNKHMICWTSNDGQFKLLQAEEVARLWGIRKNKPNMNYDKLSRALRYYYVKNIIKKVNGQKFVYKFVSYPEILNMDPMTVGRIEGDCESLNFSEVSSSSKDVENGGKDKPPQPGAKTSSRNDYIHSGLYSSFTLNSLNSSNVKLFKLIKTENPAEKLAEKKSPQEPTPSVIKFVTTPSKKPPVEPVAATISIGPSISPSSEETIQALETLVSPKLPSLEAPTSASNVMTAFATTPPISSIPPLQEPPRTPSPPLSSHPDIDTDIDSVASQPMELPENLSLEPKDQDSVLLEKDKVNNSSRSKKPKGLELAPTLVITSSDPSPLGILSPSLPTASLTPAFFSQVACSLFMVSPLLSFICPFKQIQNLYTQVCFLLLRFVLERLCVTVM
# Summary of the method: as §1
# ETV2 = molecular target: T10, ETV2 (Homo sapiens, UniProt O00321 1-342); conditions: protein: recombinant; tags: N-terminal GST; dsDNA, one strand shown
# T10 sequence: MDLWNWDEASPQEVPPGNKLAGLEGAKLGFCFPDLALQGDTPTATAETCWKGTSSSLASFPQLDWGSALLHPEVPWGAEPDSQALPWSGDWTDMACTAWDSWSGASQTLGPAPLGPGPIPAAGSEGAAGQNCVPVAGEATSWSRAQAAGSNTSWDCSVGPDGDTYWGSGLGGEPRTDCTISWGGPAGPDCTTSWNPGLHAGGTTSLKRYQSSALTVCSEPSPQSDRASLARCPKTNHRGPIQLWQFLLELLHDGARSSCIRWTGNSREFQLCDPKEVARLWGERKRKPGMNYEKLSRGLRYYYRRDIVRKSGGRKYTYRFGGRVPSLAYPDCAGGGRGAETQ
# Summary of the method: as §1
# ELF3 = molecular target: T11, ELF3 (Homo sapiens, UniProt P78545 1-371); conditions: protein: recombinant; tags: N-terminal GST; dsDNA, one strand shown
# T11 sequence: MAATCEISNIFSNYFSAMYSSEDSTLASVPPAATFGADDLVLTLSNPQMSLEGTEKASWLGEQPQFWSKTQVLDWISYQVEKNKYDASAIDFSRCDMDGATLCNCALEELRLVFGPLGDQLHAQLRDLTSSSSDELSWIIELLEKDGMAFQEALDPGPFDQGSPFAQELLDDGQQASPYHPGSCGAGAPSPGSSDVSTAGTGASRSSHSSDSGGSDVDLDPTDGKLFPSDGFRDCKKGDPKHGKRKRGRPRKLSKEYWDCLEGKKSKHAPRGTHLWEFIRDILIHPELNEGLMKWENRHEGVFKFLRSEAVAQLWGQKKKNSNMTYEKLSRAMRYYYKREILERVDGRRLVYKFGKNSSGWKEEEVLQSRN
# Summary of the method: as §1
# CRX = CRX (Homo sapiens, UniProt O43186 1-299); conditions: protein: recombinant; tags: N-terminal GST; dsDNA, one strand shown
# CRX, sequence (O43186 whole entry): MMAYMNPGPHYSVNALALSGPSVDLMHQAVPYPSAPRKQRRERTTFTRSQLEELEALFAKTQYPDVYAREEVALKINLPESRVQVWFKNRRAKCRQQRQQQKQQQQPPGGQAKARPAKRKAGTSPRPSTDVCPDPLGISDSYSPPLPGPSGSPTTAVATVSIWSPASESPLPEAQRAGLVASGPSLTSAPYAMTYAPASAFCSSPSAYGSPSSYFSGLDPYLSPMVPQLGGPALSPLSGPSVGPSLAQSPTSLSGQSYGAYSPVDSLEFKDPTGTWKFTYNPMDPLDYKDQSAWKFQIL
# Summary of the method: as §1
# ETV1 = ETV1 (Homo sapiens, UniProt P50549 1-477); conditions: protein: recombinant; tags: N-terminal GST; dsDNA, one strand shown
# ETV1, sequence (P50549 whole entry): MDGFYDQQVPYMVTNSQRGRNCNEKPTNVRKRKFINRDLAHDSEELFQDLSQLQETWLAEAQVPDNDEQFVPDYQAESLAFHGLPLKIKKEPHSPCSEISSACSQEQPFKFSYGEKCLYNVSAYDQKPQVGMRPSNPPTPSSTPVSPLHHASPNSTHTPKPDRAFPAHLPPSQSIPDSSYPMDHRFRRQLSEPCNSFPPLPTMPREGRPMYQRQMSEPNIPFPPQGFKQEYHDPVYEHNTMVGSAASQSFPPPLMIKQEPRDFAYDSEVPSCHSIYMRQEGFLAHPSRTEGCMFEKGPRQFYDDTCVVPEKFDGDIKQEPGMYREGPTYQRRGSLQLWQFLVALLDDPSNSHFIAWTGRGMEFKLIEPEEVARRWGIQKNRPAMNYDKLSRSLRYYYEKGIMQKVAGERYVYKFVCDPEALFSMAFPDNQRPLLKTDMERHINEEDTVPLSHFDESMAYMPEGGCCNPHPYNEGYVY
# Summary of the method: as §1
sequence,measurement,setting,value
CATATA,binding signal,FLI1,"1.17 fold enrichment (6-mer frequency, TF over GST control)"
same,binding signal,ELK1,"1.07 fold enrichment (6-mer frequency, TF over GST control)"
same,binding signal,GABPA,"1.14 fold enrichment (6-mer frequency, TF over GST control)"
same,binding signal,ERG,"1.08 fold enrichment (6-mer frequency, TF over GST control)"
same,binding signal,ELF1,"1.12 fold enrichment (6-mer frequency, TF over GST control)"
same,binding signal,EHF,"1.06 fold enrichment (6-mer frequency, TF over GST control)"
same,binding signal,SPI1,"1.06 fold enrichment (6-mer frequency, TF over GST control)"
same,binding signal,SPIB,"1.06 fold enrichment (6-mer frequency, TF over GST control)"
same,binding signal,ELK3,"1.22 fold enrichment (6-mer frequency, TF over GST control)"
same,binding signal,FEV,"1.08 fold enrichment (6-mer frequency, TF over GST control)"
same,binding signal,ETV5,"1.09 fold enrichment (6-mer frequency, TF over GST control)"
same,binding signal,HSF1,"1.03 fold enrichment (6-mer frequency, TF over GST control)"
same,binding signal,SPIC,"1.14 fold enrichment (6-mer frequency, TF over GST control)"
same,binding signal,ELF4,"1.11 fold enrichment (6-mer frequency, TF over GST control)"
same,binding signal,ELK4,"1.07 fold enrichment (6-mer frequency, TF over GST control)"
same,binding signal,ETV2,"1.17 fold enrichment (6-mer frequency, TF over GST control)"
same,binding signal,ELF3,"1.07 fold enrichment (6-mer frequency, TF over GST control)"
same,binding signal,CRX,"1.09 fold enrichment (6-mer frequency, TF over GST control)"
same,binding signal,ETV1,"1.06 fold enrichment (6-mer frequency, TF over GST control)"
